Test results from PubChem BioAssay AID1159580 (chemical genetic matrix, 2015).
Several values for one entry are separate records, joined by “and”; a condition that tells them apart may be missing. Equal entries are not always repeated. The whole screen tested about 5,500 compounds, of which about 2,000 (36%) were called active. Roughly 18% stayed inconclusive and do not appear here. Cut-off read from the data, not from the text of the source: active = normalized growth mostly below about 0.91 (no sharp cut-off); inconclusive = no clear call, values can overlap the other calls; inactive = mostly above about 0.92. Some of the results follow.

Experiment: chemical genetic growth profiling, strain panel (AID 1159580);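 note: tested at 20 µM; growth read once vehicle control cultures reached saturation at 30 °C; 1 = growth at the plate median or of vehicle wells; lower values mean less growth of the strain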
Details: S. cerevisiae deletion strains, growth OD

Measured: normalized growth

O=C(O)CCCc1ccc(N(CCCl)CCCl)cc1
inactive: locus YAL021C, strain ccr4, hits give low values 0.929 | locus YAL026C, strain drs2, hits give low values 0.965 | locus YAL030W, strain snc1, hits give low values 0.971 | locus YAL040C, strain CLN3, hits give low values 1.1 | locus YBL061C, strain skt5, hits give low values 0.985 | locus YBR009C, strain hhf1, hits give low values 1 | locus YBR021W, strain FUR4, hits give low values 1.01 | locus YBR023C, strain chs3, hits give low values 0.957 | locus YBR171W, strain sec66, hits give low values 0.983 | locus YBR229C, strain ROT2, hits give low values 0.95 | locus YBR231C, strain swc5, hits give low values 0.997 | locus YBR279W, strain paf1, hits give low values 0.955 | locus YCL011C, strain gbp2, hits give low values 0.959 | locus YCL016C, strain dcc1, hits give low values 0.931 | locus YCL029C, strain bik1, hits give low values 0.989 | locus YCL061C, strain MRC1, hits give low values 0.986 | locus YCL069W, strain vba3, hits give low values 0.977 | locus YCR088W, strain abp1, hits give low values 0.984 | locus YDL005C, strain med2, hits give low values 0.997 | locus YDL035C, strain GPR1, hits give low values 0.974 | locus YDL040C, strain nat1, hits give low values 0.979 | locus YDL074C, strain BRE1, hits give low values 1 | locus YDL101C, strain DUN1, hits give low values 0.986 | locus YDL185W, strain tfp1, hits give low values 0.973 | locus YDL192W, strain arf1, hits give low values 0.984 | locus YDR001C, strain nth1, hits give low values 0.973 | locus YDR069C, strain doa4, hits give low values 0.955 | locus YDR101C, strain arx1, hits give low values 0.991 | locus YDR137W, strain rgp1, hits give low values 0.943 | locus YDR150W, strain NUM1, hits give low values 0.989 | locus YDR159W, strain sac3, hits give low values 1.01 | locus YDR162C, strain NBP2, hits give low values 0.947 | locus YDR195W, strain ref2 0.959 | locus YDR297W, strain sur2, hits give low values 0.986 | locus YDR318W, strain mcm21, hits give low values 0.999 | locus YDR334W, strain swr1, hits give low values 0.969 | locus YDR335W, strain msn5, hits give low values 0.967 | locus YDR363W, strain ESC2, hits give low values 1 | locus YDR388W, hits give low values 0.985 | locus YDR392W, strain spt3, hits give low values 0.881 | locus YDR502C, strain sam2, hits give low values 1 | locus YEL003W, strain gim4, hits give low values 0.988 | locus YEL037C, strain rad23, hits give low values 0.97 | locus YEL061C, strain CIN8 (second series), hits give low values 0.966 | locus YEL061C, strain CIN8, hits give low values 0.991 | locus YER002W, strain NOP16, hits give low values 1.02 | locus YER015W, strain faa2, hits give low values 0.973 | locus YER016W, strain bim1, hits give low values 0.986 | locus YER110C, hits give low values 0.983 | locus YER111C, strain swi4, hits give low values 0.978 | locus YER155C, strain BEM2 (second series), hits give low values 1.01 | locus YER155C, strain BEM2, hits give low values 0.991 | locus YER167W, strain BCK2, hits give low values 0.99 | locus YFR010W, strain ubp6, hits give low values 1 | locus YGL078C, strain dbp3, hits give low values 0.952 | locus YGL086W, strain mad1, hits give low values 0.932 | locus YGL167C, strain pmr1, hits give low values 0.978 | locus YGL173C, strain kem1, hits give low values 0.999 | locus YGL227W, strain vid30, hits give low values 0.955 | locus YGL240W, strain doc1, hits give low values 0.97 | locus YGL248W, strain PDE1, hits give low values 1 | locus YGL253W, strain hxk2, hits give low values 0.925 | locus YGR135W, strain pre9, hits give low values 1.04 | locus YGR252W, strain gcn5, hits give low values 1.07 | locus YHR013C, strain ard1, hits give low values 0.956 | locus YHR027C, strain rpn1, hits give low values 0.977 | locus YHR030C, strain SLT2, hits give low values 0.982 and 0.856 | locus YHR079C, strain IRE1 (second series), hits give low values 0.996 | locus YHR079C, strain IRE1, hits give low values 0.876 | locus YHR094C, strain hxt1, hits give low values 0.983 | locus YHR129C, strain ARP1, hits give low values 0.988 | locus YHR142W, strain chs7, hits give low values 0.949 | locus YHR200W, strain rpn10, hits give low values 0.981 | locus YIL066C, strain RNR3, hits give low values 0.967 | locus YIL073C, strain SPO22, hits give low values 1.02 | locus YIL125W, strain kgd1, hits give low values 0.95 | locus YIR030C, strain dcg1, hits give low values 0.983 | locus YJL092W, strain hpr5, hits give low values 0.967 | locus YJL095W, strain BCK1 (second series), hits give low values 0.974 | locus YJL095W, strain BCK1, hits give low values 1.06 and 0.888 | locus YJL115W, strain asf1, hits give low values 0.952 | locus YJL129C, strain trk1, hits give low values 0.927 | locus YJL134W, strain LCB3, hits give low values 0.983 | locus YJL154C, strain vps35, hits give low values 0.972 | locus YJL164C, strain tpk1, hits give low values 0.988 | locus YJL166W, strain qcr8, hits give low values 1 | locus YJL168C, strain set2, hits give low values 0.984 | locus YJL187C, strain SWE1 (second series), hits give low values 1 | locus YJR043C, strain POL32, hits give low values 0.963 | locus YJR066W, strain TOR1, hits give low values 0.967 | locus YJR075W, strain HOC1, hits give low values 1.02 and 0.993
